# Data taken from the supplement of paper PMC8007513.
# Structures can show the parent of a compound that is named as a salt. ± gives the standard error. Among all 1,300 compounds or so, about 130 (10%) showed an effect of 50% or more. The full list was thinned out, with strong results kept by preference.
# Tested on: Trichoderma virens ATCC 9645
# Assay: growth yield (OD600) with compound + IPBC relative to untreated control; higher = less growth inhibition
# Details: compound concentration: 100 uM, IPBC concentration: 200 ng/ml
# Method in brief: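 A biocide at 200 ng ml^−1 was co-applied to some wells, and library compounds were present in all test wells at 100 μM final. The wells held 100 μl of Trichoderma virens ATCC 9645 spores at 15,000 spores ml^−1 in potato dextrose broth, grown at 30 °C in 96-well plates, with OD600 read at 40 h and 72 h. Results are relative growth against the control without either agent, averaged across duplicate screens.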
Compound,growth yield (40 h) [%],growth yield (72 h) [%]
C[C@]12C=CC(=O)C=C1CC[C@@H]1[C@@H]2C(=O)C[C@@]2(C)[C@H]1CC[C@]2(O)C(=O)CO [Prednisone] + CCCCNC(=O)OCC#CI [3-iodo-2-propynyl butylcarbamate (IPBC)],90.9 ± 1.9,91.5 ± 1.3
CC(=O)NCCCS(=O)(=O)O [Acamprosate calcium] + CCCCNC(=O)OCC#CI [3-iodo-2-propynyl butylcarbamate (IPBC)],102.9 ± 0.32,94.3 ± 2.4
N#Cc1ccc(C(c2ccc(C#N)cc2)n2cncn2)cc1 [Letrozole] + CCCCNC(=O)OCC#CI [3-iodo-2-propynyl butylcarbamate (IPBC)],98.6 ± 8.1,98.5 ± 1.6
O=C1O[C@H]([C@@H](O)CO)C(O)=C1O [Ascorbic acid] + CCCCNC(=O)OCC#CI [3-iodo-2-propynyl butylcarbamate (IPBC)],92.1 ± 0.95,96.28 ± 0.63
c1ccc(-c2ccc(C(c3ccccc3)n3ccnc3)cc2)cc1 (stereo not given) [Bifonazole] + CCCCNC(=O)OCC#CI [3-iodo-2-propynyl butylcarbamate (IPBC)],4.92 ± 0.16,3.25 ± 0.1
NC(=O)C[S+]([O-])C(c1ccccc1)c1ccccc1 (stereo not given) [Modafinil] + CCCCNC(=O)OCC#CI [3-iodo-2-propynyl butylcarbamate (IPBC)],82 ± 3.5,93.5 ± 2.9
C/C=C(/C(=C/C)c1ccc(O)cc1)c1ccc(O)cc1 [Dienestrol] + CCCCNC(=O)OCC#CI [3-iodo-2-propynyl butylcarbamate (IPBC)],94.8 ± 3.3,93.8 ± 2.3
COc1ccc(Cl)cc1C(=O)NCCc1ccc(S(=O)(=O)NC(=O)NC2CCCCC2)cc1 [Glibenclamide] + CCCCNC(=O)OCC#CI [3-iodo-2-propynyl butylcarbamate (IPBC)],101 ± 6.8,108 ± 5.5
CCOc1ccc2c(c1)C(C)=CC(C)(C)N2 [Ethoxyquin] + CCCCNC(=O)OCC#CI [3-iodo-2-propynyl butylcarbamate (IPBC)],98.3 ± 17,98.9 ± 12
CCC(C)(CN(C)C)OC(=O)c1ccccc1 (stereo not given) [Amyleine hydrochloride] + CCCCNC(=O)OCC#CI [3-iodo-2-propynyl butylcarbamate (IPBC)],88 ± 1.3,92 ± 2
CCc1c(C)[nH]c2c1C(=O)C(CN1CCOCC1)CC2 (stereo not given) [Molindone hydrochloride] + CCCCNC(=O)OCC#CI [3-iodo-2-propynyl butylcarbamate (IPBC)],102 ± 13,101 ± 8.9
Clc1ccc(C(Cn2ccnc2)OCc2csc3c(Cl)cccc23)c(Cl)c1 (stereo not given) [Sertaconazole nitrate] + CCCCNC(=O)OCC#CI [3-iodo-2-propynyl butylcarbamate (IPBC)],3.97 ± 0.16,3.57 ± 0.42
CO[C@@H]1[C@@H](OC(N)=O)[C@@H](O)[C@H](Oc2ccc3c(O)c(NC(=O)c4ccc(O)c(CC=C(C)C)c4)c(=O)oc3c2C)OC1(C)C [Novobiocin sodium salt] + CCCCNC(=O)OCC#CI [3-iodo-2-propynyl butylcarbamate (IPBC)],91.7 ± 12,115 ± 14
CCCC(C)C1(CC)C(=O)NC(=O)NC1=O (stereo not given) [Pentobarbital] + CCCCNC(=O)OCC#CI [3-iodo-2-propynyl butylcarbamate (IPBC)],87.4 ± 2.9,94.2 ± 2.7
O=C(C1CCCCC1)N1CC(=O)N2CCc3ccccc3C2C1 (stereo not given) [Praziquantel] + CCCCNC(=O)OCC#CI [3-iodo-2-propynyl butylcarbamate (IPBC)],71 ± 7.5,87.3 ± 3.8
O=[N+]([O-])O[C@H]1CO[C@H]2[C@@H]1OC[C@H]2O[N+](=O)[O-] [Isosorbide dinitrate] + CCCCNC(=O)OCC#CI [3-iodo-2-propynyl butylcarbamate (IPBC)],90.9 ± 7.6,94.4 ± 5.7
Cc1ccccc1OCC(O)CO (stereo not given) [Mephenesin] + CCCCNC(=O)OCC#CI [3-iodo-2-propynyl butylcarbamate (IPBC)],93.7 ± 2.9,99 ± 0.63
"CNCC(O)c1ccc(O)cc1 (racemic) [(+,-)-Synephrine] + CCCCNC(=O)OCC#CI [3-iodo-2-propynyl butylcarbamate (IPBC)]",81.3 ± 3.8,93.8 ± 6.3
CCCCC(=O)O[C@H]1CC[C@H]2[C@@H]3CCc4cc(O)ccc4[C@H]3CC[C@]12C [Estradiol Valerate] + CCCCNC(=O)OCC#CI [3-iodo-2-propynyl butylcarbamate (IPBC)],92.29 ± 0.48,92.2 ± 2.4
CN[C@@H]1[C@@H](O)[C@@H](O[C@@H]2[C@@H](O)[C@H](O[C@H]3OC(CN)=CC[C@H]3N)[C@@H](N)C[C@H]2N)OC[C@]1(C)O [Sisomicin sulfate] + CCCCNC(=O)OCC#CI [3-iodo-2-propynyl butylcarbamate (IPBC)],85.6 ± 3.6,91.9 ± 3.6
